In test [1] the target is Guanine nucleotide-binding protein G(i) subunit alpha-1 (Homo sapiens) (UniProt P63096). As to the kind of experiment: qHTS Assay for Inhibitors of RGS12 GoLoco Motif Activity (Green Fluorophore) (AID 879).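 Note: 0% = labeled peptide with Gαi1 and full inhibition = labeled peptide alone without protein; negative values mean loss of peptide binding seen as reduced polarization.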 Summed up:
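Fluorescence polarization assay: 50 nM Gαi1 with 10 nM FITC-labeled RGS12 GoLoco peptide in 10 mM Tris pH 7.5, 150 mM NaCl, 0.1 mM GDP, 0.05% NP40, 10 min at room temperature with compound.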
On the technique in general: qHTS replaces the single test concentration by a dilution series.

Test [2] addresses Cytochrome P450 3A4 (Homo sapiens) (UniProt P08684). As to the kind of experiment: qHTS Assay for Inhibitors and Substrates of Cytochrome P450 3A4 (AID 884). For activity change, negative = inhibition: % is set by controls: 0 for no effect and ±100 for the full control effect. Note: nearly all actives have a fitted effect of over 50% in size. Note: potency is the fitted concentration of half-maximal effect. The essentials: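 20 nM human CYP3A4 with 25 uM Luciferin-PPXE (at KM) in 200 mM KPO4, preincubated 10 min with compound; NADPH regeneration started a 60 min RT reaction. Luciferin detected by luminescence, normalized to 57 uM ketoconazole as full inhibition.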

The target is the same in test [3]. Briefly: qHTS Assay for Activators of Cytochrome P450 3A4 (AID 885). Note: nearly all actives have a fitted effect of over 65% in size. Note: potency is the fitted concentration of half-maximal effect. The essentials:
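Human CYP3A4 (20 nM) with Luciferin-PPXE at 25 uM (its KM) in 200 mM KPO4; 10 min compound preincubation, then NADPH regeneration and 60 min reaction at RT. Luciferin read by luminescence; normalized to 57 uM ketoconazole full inhibition.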
Target sequence in this assay (P08684 whole entry, looked up): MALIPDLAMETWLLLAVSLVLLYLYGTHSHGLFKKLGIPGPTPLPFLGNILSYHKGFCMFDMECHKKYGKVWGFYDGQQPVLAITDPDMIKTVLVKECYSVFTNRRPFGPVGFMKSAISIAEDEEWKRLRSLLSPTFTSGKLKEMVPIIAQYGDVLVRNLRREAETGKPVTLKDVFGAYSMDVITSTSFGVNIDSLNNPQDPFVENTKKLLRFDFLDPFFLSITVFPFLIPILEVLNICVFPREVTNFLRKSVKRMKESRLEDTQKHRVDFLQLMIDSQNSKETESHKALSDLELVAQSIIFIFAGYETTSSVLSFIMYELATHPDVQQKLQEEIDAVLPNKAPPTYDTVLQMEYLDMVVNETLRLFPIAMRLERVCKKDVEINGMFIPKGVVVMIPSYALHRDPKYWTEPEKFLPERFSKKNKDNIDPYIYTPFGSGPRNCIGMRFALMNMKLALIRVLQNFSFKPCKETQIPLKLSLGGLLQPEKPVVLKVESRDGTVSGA

In test [4] the target is Alpha-galactosidase (Coffea arabica) (UniProt Q42656). As to the kind of experiment: Counterscreen for Glucocerebrosidase Inhibitors: qHTS Assay for Coffee Bean alpha-Galactosidase at pH 4.5 (AID 957).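 Note: plate controls were enzyme alone for no effect and no enzyme for full effect.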 The essentials:
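Coffee bean enzyme (2 nM) with 80 uM 4-methylumbelliferyl alpha-D-galactopyranoside in 50 mM citric acid, 0.005% Tween-20, pH 4.5, 20 min at room temperature; compounds 0.7 nM–77 uM. Stopped at pH 10, fluorescence 365/440 nm; AC50 from Hill fits.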
(A counterscreen serves to expose hits that act by an unwanted route or on another target.)

Test [5] shares this target. As to the kind of experiment: Counterscreen for Glucocerebrosidase Inhibitors: qHTS Assay for Coffee Bean alpha-Galactosidase at pH 5.9 (AID 998).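 Note: plate controls were uninhibited enzyme for no effect and no-enzyme basal signal for full effect.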 The essentials: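 Green coffee bean enzyme (2 nM final) was incubated with compounds (0.7 nM–77 uM) and 4-methylumbelliferyl alpha-D-galactopyranoside (80 uM) in citrate buffer pH 5.9, 20 min at room temperature. High-pH stop; fluorescence 365/440 nm; AC50 from Hill fits.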

Test [6] can be described thus: qHTS profiling for inhibitors of Plasmodium falciparum (3D7) proliferation (AID 743322).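 Note: infected erythrocytes exposed to compound for 72 h before lysis; 100% = DMSO vehicle wells and 0% = 0.29 µM artemisinin.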 Conditions: P. falciparum 3D7 proliferation; at 28.7 µM (top of the series) unless noted. Summed up:
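Erythrocytes infected with P. falciparum (0.3% parasitemia, 2.5% hematocrit) incubated with compounds 72 h at 37 C, 5% CO2. Lysis with saponin/Triton buffer containing SYBR Green I, overnight at room temperature in the dark; DNA fluorescence (485/535 nm) normalised to 0.29 uM artemisinin and DMSO.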

The nature of test [7]: qHTS profiling for inhibitors of Plasmodium falciparum (DD2) proliferation (AID 743323; call rule not given here). The note with it: lower = more inhibition; at 28.7 µM (top of the series) unless noted. The essentials: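 P. falciparum Dd2-infected erythrocytes (0.3% parasitemia, 2.5% hematocrit) exposed 72 h at 37 C, 5% CO2. Lysis with SYBR Green, overnight at room temperature, fluorescence 485/535 nm; normalized to 0.29 uM artemisinin and DMSO.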

The nature of test [8]: qHTS profiling for inhibitors of Plasmodium falciparum (HB3) proliferation (AID 743324).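 Note: 100% = DMSO vehicle wells and 0% = artemisinin-treated control wells.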 Conditions: Plasmodium falciparum HB3 blood-stage proliferation; at 28.7 µM (top of the series) unless noted. The essentials:
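P. falciparum HB3 grown in erythrocytes (0.3% parasitemia, 2.5% hematocrit final) with compound for 72 h at 37 C, 5% CO2. Parasite DNA detected by SYBR Green after saponin/triton lysis overnight; normalized to 0.29 uM artemisinin and DMSO.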

For test [9], the target named is Cytochrome P450 2C9 (Homo sapiens) (UniProt P11712). Briefly: qHTS Assay for Inhibitors and Substrates of Cytochrome P450 2C9 (AID 883). For activity change, negative = inhibition: % is set by controls: 0 for no effect and ±100 for the full control effect. Note: nearly all actives have a fitted effect of over 60% in size. Note: potency is the fitted concentration of half-maximal effect. Summed up: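 CYP2C9 deoxyluciferin hydroxylation, 37C, 60 min with NADPH regeneration; 10nM enzyme, 100uM Luciferin-H (KM). Glo detection reagent stopped reaction; luminescence normalized to sulphaphenazole (57uM) full inhibition.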

Test [10] concerns the target Cytochrome P450 2D6 (Homo sapiens) (UniProt P10635). As to the kind of experiment: qHTS Assay for Inhibitors and Substrates of Cytochrome P450 2D6 (AID 891).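 Note: luciferin methyl ether substrate demethylated by CYP2D6 with NADPH regeneration; % is set by controls: 0 for no effect and ±100 for the full control effect; nearly all actives have a fitted effect of over 60% in size.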 Summed up:
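Human CYP2D6 (5 nM) with 30 uM Luciferin-ME EGE (at Km) in 100 mM KPO4, compound preincubated 10 min, then NADPH regeneration system for 60 min at room temperature. Luciferin read by luminescence; normalized to 1.43 uM quinidine.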

Test [11] addresses Cytochrome P450 2C19 (Homo sapiens) (UniProt P33261). As to the kind of experiment: qHTS Assay for Inhibitors and Substrates of Cytochrome P450 2C19 (AID 899). For activity, negative = inhibition: % is set by controls: 0 for no effect and ±100 for the full control effect. Note: nearly all actives have a fitted effect of over 60% in size. Note: potency is the fitted concentration of half-maximal effect. The essentials:
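In 50mM KPO4, the reaction held 5nM enzyme and KM-level (10uM) Luciferin-H EGE; it ran 60 min at 37C after NADPH regeneration and a 10 min compound preincubation. Luminescence values were scaled to 57uM ketoconazole as complete inhibition.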

Inconclusive results are not listed. Activity calls are given as the source filed them. Unless noted, calls come from the whole dose curve; as a rule, active = well fitted curve in the direction sought with a large enough effect; inconclusive = small, poorly fitted or top-dose-only effect, or another doubt; inactive = no such curve, though single readings can be large; an effect the other way counts as inactive or inconclusive.

Sequence of Cytochrome P450 2C19 (Homo sapiens) (P33261 whole entry, looked up): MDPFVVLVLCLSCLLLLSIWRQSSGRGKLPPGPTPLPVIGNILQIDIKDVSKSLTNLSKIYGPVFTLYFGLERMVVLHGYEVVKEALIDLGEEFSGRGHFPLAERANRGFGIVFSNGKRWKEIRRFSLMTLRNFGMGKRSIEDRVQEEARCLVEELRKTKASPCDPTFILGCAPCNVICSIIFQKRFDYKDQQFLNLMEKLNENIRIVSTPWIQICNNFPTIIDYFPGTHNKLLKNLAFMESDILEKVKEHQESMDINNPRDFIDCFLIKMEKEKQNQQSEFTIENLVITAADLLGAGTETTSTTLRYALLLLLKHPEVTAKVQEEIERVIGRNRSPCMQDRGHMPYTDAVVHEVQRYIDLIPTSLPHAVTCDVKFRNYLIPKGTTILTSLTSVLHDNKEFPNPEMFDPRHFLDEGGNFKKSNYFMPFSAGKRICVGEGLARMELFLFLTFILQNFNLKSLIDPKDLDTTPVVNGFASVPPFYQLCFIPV
Sequence of Cytochrome P450 2C9 (Homo sapiens) (P11712 whole entry, looked up): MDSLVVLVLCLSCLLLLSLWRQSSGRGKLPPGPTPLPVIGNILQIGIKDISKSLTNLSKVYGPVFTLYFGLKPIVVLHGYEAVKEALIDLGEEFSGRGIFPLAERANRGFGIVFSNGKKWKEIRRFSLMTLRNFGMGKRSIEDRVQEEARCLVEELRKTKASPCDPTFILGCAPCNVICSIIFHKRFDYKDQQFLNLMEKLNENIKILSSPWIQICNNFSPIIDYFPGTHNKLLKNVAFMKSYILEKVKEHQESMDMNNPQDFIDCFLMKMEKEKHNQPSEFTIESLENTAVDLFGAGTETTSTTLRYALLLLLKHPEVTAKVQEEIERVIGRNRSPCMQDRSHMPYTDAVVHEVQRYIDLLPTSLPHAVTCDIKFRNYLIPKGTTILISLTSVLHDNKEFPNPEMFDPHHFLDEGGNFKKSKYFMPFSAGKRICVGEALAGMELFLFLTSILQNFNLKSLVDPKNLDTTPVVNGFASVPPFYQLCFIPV
Sequence of Alpha-galactosidase (Coffea arabica) (Q42656 whole entry, looked up): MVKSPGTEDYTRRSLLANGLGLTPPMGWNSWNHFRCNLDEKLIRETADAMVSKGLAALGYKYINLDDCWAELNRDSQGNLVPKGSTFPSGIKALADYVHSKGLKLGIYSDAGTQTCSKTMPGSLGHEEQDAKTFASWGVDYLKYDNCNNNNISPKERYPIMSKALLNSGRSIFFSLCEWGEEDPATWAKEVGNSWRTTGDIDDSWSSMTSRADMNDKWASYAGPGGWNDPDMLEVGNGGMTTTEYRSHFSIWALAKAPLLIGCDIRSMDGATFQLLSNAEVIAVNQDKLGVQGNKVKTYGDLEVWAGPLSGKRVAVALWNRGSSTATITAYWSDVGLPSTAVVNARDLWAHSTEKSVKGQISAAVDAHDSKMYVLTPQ
Sequence of Cytochrome P450 2D6 (Homo sapiens) (P10635 whole entry, looked up): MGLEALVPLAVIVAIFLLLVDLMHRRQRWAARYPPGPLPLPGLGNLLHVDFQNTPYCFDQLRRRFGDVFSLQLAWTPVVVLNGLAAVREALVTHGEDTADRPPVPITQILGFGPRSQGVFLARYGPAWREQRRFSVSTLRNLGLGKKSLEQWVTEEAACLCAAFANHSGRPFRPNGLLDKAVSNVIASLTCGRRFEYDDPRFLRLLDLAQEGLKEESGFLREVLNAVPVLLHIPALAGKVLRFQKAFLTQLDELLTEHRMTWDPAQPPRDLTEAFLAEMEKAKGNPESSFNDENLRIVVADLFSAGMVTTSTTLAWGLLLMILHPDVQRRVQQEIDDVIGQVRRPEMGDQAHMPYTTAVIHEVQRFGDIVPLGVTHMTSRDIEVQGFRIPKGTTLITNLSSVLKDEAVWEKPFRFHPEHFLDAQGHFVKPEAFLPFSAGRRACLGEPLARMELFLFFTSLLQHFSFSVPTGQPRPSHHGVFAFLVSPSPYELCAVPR
Sequence of Guanine nucleotide-binding protein G(i) subunit alpha-1 (Homo sapiens) (P63096 whole entry, looked up): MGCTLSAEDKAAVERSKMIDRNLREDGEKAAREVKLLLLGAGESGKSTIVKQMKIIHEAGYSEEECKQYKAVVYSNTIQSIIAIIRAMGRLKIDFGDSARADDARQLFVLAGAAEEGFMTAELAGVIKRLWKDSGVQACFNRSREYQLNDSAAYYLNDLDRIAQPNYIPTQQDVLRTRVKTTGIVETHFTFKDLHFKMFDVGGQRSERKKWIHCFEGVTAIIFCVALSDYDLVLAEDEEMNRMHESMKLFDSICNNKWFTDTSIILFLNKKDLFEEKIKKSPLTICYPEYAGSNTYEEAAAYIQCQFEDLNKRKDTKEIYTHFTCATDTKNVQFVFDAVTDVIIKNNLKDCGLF

On to `C[C@@]12C=CC(=O)C=C1CC[C@@H]1C2=CC[C@]2(C)[C@@H]1CC[C@H]2C(=O)CN1CCN(c2cc(N3CCCC3)nc(N3CCCC3)n2)CC1`, for which the Potency entry in test [1] and in [3] was “inactive” throughout. For the same molecule, in [2], the Potency was 3.16 µM (active). Also, the outcome in [4] and in test [5] was inactive.
In the case of `C[C@@H]1[C@@H](CC(C[C@H]2O[C@@H]3O[C@]4(C)CC[C@@H]5[C@H](C)CC[C@@H]([C@H]2C)[C@@]35OO4)C(=O)NCc2ccc(F)cc2)O[C@@H]2O[C@]3(C)CC[C@H]4[C@H](C)CC[C@@H]1[C@@]24OO3` (stereo partly drawn), the remaining parasite growth % (stronger effect = lower value) in [6] was -0.677%. Moreover, the activity, percent of control in [7] amounted to 0.0214%. In [8], this molecule registered a remaining proliferation (% of control), lower = more inhibition of 0.676%.
For the molecule `C[C@H](Br)C(=O)c1ccc2cc(Br)c3ccccc3c2c1`, the activity change, negative = inhibition in [9] was 58.8% [at 11.4 µM] (inactive).
`C[C@@]12CC[C@@H]3c4ccc(O)cc4CC[C@H]3[C@H]1CC[C@H]2O`: the Potency result in test [9] was “inactive”.
As to `CC(=O)[C@]1(O)CCC2C3C=C(Cl)C4=CC(=O)C5CC5[C@@]4(C)C3CC[C@]21C` (stereo partly drawn), the Potency entry in test [2] is “inactive”.
For the molecule `CC1=C(CC[C@H](C)CO)O[C@@H]2C[C@@H]3[C@H]4CC[C@H]5C[C@@H](O)CC[C@]5(C)[C@@H]4CC(=O)[C@@]3(C)[C@@H]12`, the activity change, negative = inhibition in test [2] is 87.6% [at 11.4 µM] (inactive). In test [3], the Potency is 3.98 µM (active).
For `CC1=CC[C@@H]2[C@@H](C1)c1c(O)cc(CC#CCCCNS(C)(=O)=O)cc1OC2(C)C`, the Potency in test [2] was 2.51 µM (active). For the same molecule, the Potency result in [3] is “inactive”.
In the case of `CN1CCc2nc(CO)c(CO)cc2C1`, the activity change, negative = inhibition in [9] is 21.8% [at 11.4 µM] (inactive); in test [2], -11.6% [at 11.4 µM] (inactive); in [10], -13.1% [at 11.4 µM] (inactive). Further, the activity, negative = inhibition in test [11] is 81.3% [at 11.4 µM] (inactive).
Regarding `CC(=O)OC1C[C@]2(C)C(C(C)=O)CCC2C2CCC3=CC(=O)CC[C@@]3(C)C12` (stereo partly drawn), the Potency in test [2] was 7.94 µM (active). Besides, in [3], the Potency result was “inactive”.
With `C[C@@]12CC[C@H]3[C@@H](CCC4=CC(=O)CC[C@]43C)[C@H]1CC[C@H]2C(=O)CO`, the Potency result in test [2] is “inactive”.
As for `CC(=O)O[C@H]1CC[C@@]2(C)[C@@H](CC[C@H]3[C@H]2CC(=O)[C@@]2(C)[C@@H]3C[C@H]3CC(C)=CC(=O)[C@H]32)C1`, the activity change, negative = inhibition in test [2] was 295% [at 11.4 µM] (inactive). Moreover, in test [3], the Potency is 2 µM (active).
Regarding `O=S(=O)(O)c1cc(N=C=S)ccc1/C=C/c1ccc(N=C=S)cc1S(=O)(=O)O`, the Potency in test [2] was 12.6 µM (active). The Potency entry in test [3] was “inactive”.
As to `Cc1[nH]cnc1CCN`, in [2], the Potency result is “inactive”.
Consider `COC(=O)[C@@H]1C[C@@]2(O)[C@@H](O)[C@@H](O)[C@@H](O)C[C@H]2N1Cc1cccnc1`, for which the Potency entry in [2] was “inactive”.
In the case of `CCCCCCCCCC[Si](C)(C)CCC(=O)N[C@@H](Cc1ccc(C)cc1)c1ccccc1`, the Potency result in test [9] was “inactive”. The call in test [4] and in test [5] was inactive.
Turning to `CC(C)C(C)/C=C/C(C)C1CCC2C3=CCC4CC(=O)CC[C@@]4(C)C3CC[C@]21C` (stereo partly drawn), the Potency entry in test [2] is “inactive”. The Potency in test [3] was 25.1 µM (active).
For `C[C@@]12CCC3c4ccc(O)cc4CCC3C1CCC2O` (stereo partly drawn), in test [2], the Potency entry is “inactive”.
Regarding `N#CC(C#N)=NNc1cccc(Cl)c1`, the Potency in test [2] was 1.26 µM (active). Moreover, the Potency entry in [3] is “inactive”.
The corresponding values for `COc1ccc2[nH]c(C(=O)c3ccccc3)cc2c1` are 7.94 µM (active) and “inactive”.
As to `CC(C)C1C(=O)N2CCCC2[C@]2(O)O[C@@](NC(=O)[C@@H]3C=C4c5cccc6[nH]cc(c56)C[C@H]4N(C)C3)(C(C)C)C(=O)N12` (stereo partly drawn), in test [2], the Potency was 1.26 µM (active). Besides, the Potency result in test [3] is “inactive”.
Regarding `COC(=O)[C@H]1C(=O)c2ccccc2O[C@@](C(=O)OC)(c2ccccc2)[C@@H]1c1ccccc1`, in test [2], the Potency was 3.98 µM (active). Besides, the activity change, positive = activation in [3] was -63.3% [at 11.4 µM] (inactive).
In the case of `O=C1NO[C@H]2[C@@H]1CN[C@@H]2C(=O)O`, the Potency entry in [2] was “inactive”.
For the molecule `O=C1NO[C@@H]2CN[C@@H](C(=O)O)[C@H]12`, the Potency result in test [2] is “inactive”.
`O=C1C=CC(=O)c2c1ccc1c2ccc2ccccc21`: the Potency was 1.26 µM (active) in test [9] and 1.58 µM (active) in test [11].
As for `c1ccc(-c2cc3c(nc2-c2ccccc2)CCNC3)cc1`, the activity change, negative = inhibition in [9] is -10% [at 11.4 µM] (inactive); in test [10], 5.57% [at 11.4 µM] (inactive). Besides, the activity change, positive = activation in test [3] was -45.7% [at 11.4 µM] (inactive). The activity, negative = inhibition in test [11] is 24.9% [at 11.4 µM] (inactive).
For the molecule `CC[C@H](C(=O)[C@H](C)[C@H](O)[C@H](C)CCc1ccc(C)c(O)c1C(=O)O)[C@H]1O[C@](CC)([C@@H]2CC[C@@](O)(CC)[C@H](C)O2)C[C@H]1C`, the Potency in test [2] was 7.94 µM (active).
On to `CC(C)=CCCC(C)C1CC[C@@]2(C)C3=C(CC[C@@]12C)C1(C)CCC(O)C(C)(C)C1CC3` (stereo partly drawn), for which the Potency in [2] is 15.8 µM (active). In test [3], the Potency result is “inactive”.
With `O=[N+]([O-])c1ccc(S(=O)(=O)Cc2ccccc2)c([N+](=O)[O-])c1`, the Potency is 3.16 µM (active) in test [9], 0.316 µM (active) in [2] and 2 µM (active) in [11]. Also, the activity change, positive = activation in test [3] is -105% [at 11.4 µM] (inactive).
Regarding `COc1cc2c(cc1O)C(CCc1ccc(Cl)cc1)N(C)CC2` (stereo not drawn), the Potency entry in [2] was “inactive”.
On to `Clc1cc(Cl)c(Cl)c(Cl)c1Cl`, for which the Potency entry in test [2] was “inactive”.
For `CC1=C2C(=COC(C)C2C)C(=O)C(C(=O)O)=C1O` (stereo not drawn), the Potency in [2] is 15.8 µM (active). For the same molecule, the Potency entry in test [3] was “inactive”.
As to `Cc1ccc2oc(-c3ccccc3)cc(=O)c2c1`, the Potency in test [2] is 10 µM (active). Moreover, in test [3], the Potency result was “inactive”.
The corresponding values for `CC1(C)C(=O)C=C[C@]2(C)C1CC(=O)[C@]1(C)C2CC[C@@]2(C)C(c3ccoc3)OC(=O)C3O[C@@]321` (stereo partly drawn) are 2.51 µM (active) and “inactive”.
On to `Nc1nc(N)c2nc(CNc3ccc(C(=O)N[C@H](CCC(=O)O)C(=O)O)cc3)cnc2n1`, for which the Potency entry in test [9] was “inactive”. The result in test [4] and in [5] was inactive.

The values above are taken from PubChem BioAssay (NCATS).
